# An excerpt weighted towards active compounds, which were near 2.9% of everything screened.
# MEKK3 PB1 HTS – modulators of MEKK3-MEK5 PB1 binding, primary screen, biochemical, wildtype MEKK3, multiplex bead flow cytometry, Alexa488-MEK5. AID 1529, 2009. bead-based flow cytometry, Alexa488-MEK5 binding to MEKK3; actives lie on both sides; 0 = blocked by unlabeled MEK5, 100 = vehicle. 290,000 compounds, 1.4% hits. binding response (% of control), % at 10 µM;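 active means binding response more than 3 SD above or below the average of its plate-row segment, actives on both sides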;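 further: Alexa488 bead fluorescence after subtracting the streptavidin-only scavenger bead signal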
# FID counter – compounds displacing fluorescent DNA intercalator, primary screen, artefact control for HCV NS3 helicase inhibitor project, biochemical, FID fluorescence | DNA fluorescent intercalator displacement | inhibition, % at 7.9 µM | 290,000 compounds, 0.17% hits; in the data active means inhibition above about 37%;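 further: higher means more ethidium bromide displaced from hairpin DNA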
# dFosB act – activators of delta FosB homodimer, primary screen, biochemical, fluorescence polarization, TAMRA-CDK5 oligo, single point | purified delta FosB; percent of positive-control signal above neutral wells | 340,000 compounds, 0.99% hits | activation, % at 25 µM | AID 493131, 2011;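 active means mean activation above about 17%, with every replicate also reaching it, limit read from the data, passing the limit was not always enough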
# Target sequence (P13346 whole entry, looked up): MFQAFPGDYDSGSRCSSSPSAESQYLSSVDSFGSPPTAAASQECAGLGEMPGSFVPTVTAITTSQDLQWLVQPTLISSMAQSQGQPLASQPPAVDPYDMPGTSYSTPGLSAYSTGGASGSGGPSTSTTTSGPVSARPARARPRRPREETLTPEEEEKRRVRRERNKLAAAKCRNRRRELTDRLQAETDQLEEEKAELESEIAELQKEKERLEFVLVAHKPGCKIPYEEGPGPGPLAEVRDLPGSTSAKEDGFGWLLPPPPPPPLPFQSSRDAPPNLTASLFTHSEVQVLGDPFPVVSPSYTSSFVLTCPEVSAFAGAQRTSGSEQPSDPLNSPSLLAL
# MEKK2 mut-MEK5 – MEK5 binding signal on mutant MEKK2 PB1, primary screen, biochemical, multiplex bead flow cytometry, Alexa488-MEK5. Alexa488-MEK5 binding to MEKK2 mutant. percent response, % at 10 µM. 290,000 compounds, 0.35% hits. AID 1530, 2009; in the data active means percent response above about 24%, passing the limit was not always enough
# MEKK2 WT-MEK5 – modulators of MEK5 binding to wildtype MEKK2, primary screen, biochemical, multiplex bead flow cytometry, Alexa488-MEK5; AID 1531, 2009; binding response (% of control), % at 10 µM; 290,000 compounds, 1.1% hits; Alexa488-MEK5 binding to MEKK2 WT; actives lie on both sides; Mitogen-activated protein kinase kinase kinase 2 (Homo sapiens), Q9Y2U5; in the data active means binding response below about 67% or above about 130%
# A number is an active result; 0 = inactive; - = no result given; [ ] = another dose, or the depositor's remark.
SMILES,MEKK3 PB1 HTS,FID counter,dFosB act,MEKK2 mut-MEK5,MEKK2 WT-MEK5
CC1CCC2(CC1)NC(=O)N(CC(=O)NCc1cccs1)C2=O (stereo unspecified),0,0,0,0,0
Cc1cccc(N2N=C(C(=O)N3CC(=O)Nc4ccccc43)CCC2=O)c1,0,0,0,0,0
Oc1ccccc1-c1nc2c3ccccc3c3ccccc3c2[nH]1,0,0,0,0,-12
O=C(Cc1ccccc1)N/N=C/c1cc(Br)cc(Cl)c1O,0,0,54,0,0
NC(=S)Nc1ccc(C(F)(F)F)cc1Cl,0,0,0,0,0
COc1cc(NCCCCCCN)c2ncccc2c1OC,-,-,18,-,-
CN1/C(=C\C=C2/SC(=S)NC2=O)C(C)(C)c2ccccc21,0,0,70,0,0
CN(C)c1ccc(/C=C/c2cc[n+]([O-])cc2)cc1,0,0,-,0,0
CCOc1cc(/C=N/n2cnnc2)ccc1OCC(=O)Nc1ccccc1OC,0,0,0,0,0
COC(=O)c1ccc(NC(=O)c2cccc(N3C(=O)C4C5C=CC(C6CC56)C4C3=O)c2)cc1 (stereo unspecified),0,0,28,0,0
COc1ccc(CCNC(=O)Cn2c(-c3nonc3N)nc3ccccc32)cc1OC,-,0,0,-,-
COc1ccccc1/C=C\C(=O)NCC(=O)N/N=C/c1cccc(OC)c1O,0,0,30,0,0
O=C1C=C(O)CC(c2ccc(Cl)c(Cl)c2)C1 (stereo unspecified),0,0,0,0,0
Cc1n[nH]c(C)c1Sc1ccccc1N=Cc1cc(Cl)cc([N+](=O)[O-])c1O,0,0,51,0,0
CCOc1ccc(-c2nnc3ccc(SCC(=O)Nc4nc5ccccc5s4)nn23)cc1,0,0,0,0,0
O=C1CC(N2CCN(S(=O)(=O)c3ccccc3F)CC2)C(=O)N1c1ccc(F)cc1F (stereo unspecified),-,-,0,-,-
CC1(C)N=C(N)N=C(N)N1c1ccc(OCCCOc2ccccc2)c(Cl)c1,0,0,0,46,165
O=C(NNC(=O)c1ccc(Br)s1)c1csc(N2CCOCC2)n1,-,-,61,-,-
CC(O)CO (stereo unspecified),-,-,0,-,-
O=C(Nc1ccc(N2CCCC2)cc1)c1cc(Cl)ccc1Cl,0,0,135,0,0
COc1ccccc1C=NNC(=O)NN=Cc1ccccc1OC,-,-,0,-,-
OC(COc1ccc(CNCCc2ccc(C(F)(F)F)cc2)cc1)CN1CCCCC1 (stereo unspecified),0,42,0,0,150
O=C(Nc1ccc(N2CCCC2)cc1)C(c1ccccc1)c1ccccc1,0,0,77,0,0
Cc1csc2c(=O)sc(NC(=O)c3ccc(F)cc3)nc12,0,0,-,0,0
Cc1ccc(C(=O)N2CCSC2=S)cc1,0,0,0,0,-10
SMILES,MEKK3 PB1 HTS,FID counter,dFosB act,MEKK2 mut-MEK5,MEKK2 WT-MEK5
O=C(/C=C/c1ccccc1)c1ccc(NC2=NCCCS2)cc1,0,0,0,0,0
COC(=O)c1sc2cc([N+](=O)[O-])cc(SCC(C)C)c2c1N,0,0,0,0,9.0
N#Cc1ccc(CN2CCN(CC(=O)NCCc3ccc(Cl)cc3Cl)CC2)cc1,0,0,0,28,151
Cc1cc(NS(=O)(=O)c2ccc(Nc3nc(-c4sc(C)nc4C)cs3)cc2)no1,-1.0[inhibitor],0,-,0,-2.0[inhibitor]
COc1ccc(N(CC(=O)N2CCC(C(N)=O)CC2)S(=O)(=O)c2ccccc2)cc1,0,0,0,0,0
COc1ccc(C(=O)Nc2cc(C)on2)cc1S(=O)(=O)N1CC(c2ccccc2)CC1=O (stereo unspecified),0,0,0,0,0
CCCc1nnc(NC(=O)CCN2C(=O)c3ccccc3C2=O)s1,0,0,19,0,0
COc1cccc(/C=C/c2nc3c(cnn3-c3ccccc3)c(=O)[nH]2)c1,0,0,0,93,-
Cc1ccc2[nH]c(O)c(N=NC(=O)CCc3ccccc3)c2c1Br,0,0,17,0,0
CC(CCCN1CCCC1)Nc1ccnc2cc(Cl)ccc12 (stereo unspecified),-,-,42,-,-
COc1ccc(Nc2nc(N3CCOCC3)nc(N3CCOCC3)n2)c(OC)c1,0,0,0,0,0
COc1ccc2cc(CCNC(=O)c3ccc(S(=O)(=O)N4CCCC4)cc3)c(=O)[nH]c2c1,0,0,0,0,0
Cc1cc(N2CCN(C(=O)Nc3ccc(F)cc3F)CC2)c2ccccc2n1,0,0,0,0,0
CCOc1ccc2nc(NCCNC(=S)NCCCN(C)C)c(C#N)cc2c1,0,42,0,0,0
O=C(/C=C/c1ccc(Br)cc1)c1ccc(NC2=NCCCS2)cc1,0,37,20,0,0
COc1ccc(CN(C)CC2CCCN(CCc3ccc(F)cc3)C2)cc1OC (stereo unspecified),0,0,0,0,0
c1ccc(COc2ccc(OCCCCN3CCCCC3)cc2)cc1,0,44,0,0,0
Cc1ccc(N2C(=O)C3C4CC(=O)C(c5ccccc54)C3C2=O)cc1C (stereo unspecified),0,0,0,0,0
COc1ccc(CN2CCn3ncc(C(=O)Nc4cccc(C)c4)c3C2=O)cc1,0,0,0,0,0
CC(=O)Nc1ccc(NC(=O)COC(=O)/C=C/c2ccc3c(c2)OCO3)cc1,-,-,0,-,-
Fc1ccc(N2CCN(c3ncnc4c3nnn4Cc3ccccc3Cl)CC2)cc1,71[inhibitor],0,0,0,0
CC[n+]1ccc(/C=C/c2ccc(N(C)C)cc2)c2ccccc21,0,57,47,0,-
O=C(Nc1nccs1)[C@@H]1CCCN1S(=O)(=O)c1ccccc1F,-,-,0,-,-
COc1ccccc1C=NN=C(NN=Cc1ccccc1OC)NN=Cc1ccccc1OC,-,-,44,-,-
NC(=S)N=Nc1c(O)n(C2OC(=O)c3ccccc32)c2ccccc12 (stereo unspecified),-,0,26,-,-
Cc1cccc(OCC(=O)NCC(=O)N/N=C/c2ccc(O)cc2O)c1,0,0,17,0,0
Cc1ccc(C)c(SCC(=O)Nc2cccnc2Cl)c1,0,0,0,0,0
CC(C)Nc1ccc(Nc2ccnc3cc4ccccc4cc23)cc1,0,73,68,80,208
CCn1c(Cc2ccccc2)nnc1SCC(=O)Nc1ccc(N)cc1,0,0,0,0,0

# Assay outcomes (PubChem BioAssay)
